This note sets out measurements from PubChem BioAssay.

Where “and” joins values, the source holds several entries; their conditions need not be identical. Equal entries are not always repeated. Calls of active or inactive are those of the source. Unless noted, no rule for the calls is given here.

Assay [1] in a line: compounds binding Alexa647 anti-His antibody – biochemical, small-molecule microarray, 635 nm fluorescence, artefact control for SMM control protein annotation, primary screen (AID 1128).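 Also: score merges feature fluorescence with signal-to-noise for each printed compound spot.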 The note with it: higher = more signal.
The subject of assay [2] is Human papillomavirus type 1a E7 protein (residues 1-88). The experiment in a line: HPV1a E7 small-molecule binders, primary screen, biochemical, small-molecule microarray, residues 1-88, 635 nm (AID 1129). The note with it: small-molecule microarray binding, fluorescence 635 nm; higher = more signal.
In assay [3] the target is Focal adhesion kinase 1 (Homo sapiens) (UniProt Q05397). Briefly: PTK2 protein binding on printed compound slides – biochemical, small-molecule microarray, 635/667 nm fluorescence, BSA, DTT, primary screen (AID 1130).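 Also: composite of spot emission at 667 nm and signal to noise over triplicate slides.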 The settings on record: 635 nm fluorescence, higher = more signal.
Chain of Focal adhesion kinase 1 (Homo sapiens) (Q05397 whole entry, looked up): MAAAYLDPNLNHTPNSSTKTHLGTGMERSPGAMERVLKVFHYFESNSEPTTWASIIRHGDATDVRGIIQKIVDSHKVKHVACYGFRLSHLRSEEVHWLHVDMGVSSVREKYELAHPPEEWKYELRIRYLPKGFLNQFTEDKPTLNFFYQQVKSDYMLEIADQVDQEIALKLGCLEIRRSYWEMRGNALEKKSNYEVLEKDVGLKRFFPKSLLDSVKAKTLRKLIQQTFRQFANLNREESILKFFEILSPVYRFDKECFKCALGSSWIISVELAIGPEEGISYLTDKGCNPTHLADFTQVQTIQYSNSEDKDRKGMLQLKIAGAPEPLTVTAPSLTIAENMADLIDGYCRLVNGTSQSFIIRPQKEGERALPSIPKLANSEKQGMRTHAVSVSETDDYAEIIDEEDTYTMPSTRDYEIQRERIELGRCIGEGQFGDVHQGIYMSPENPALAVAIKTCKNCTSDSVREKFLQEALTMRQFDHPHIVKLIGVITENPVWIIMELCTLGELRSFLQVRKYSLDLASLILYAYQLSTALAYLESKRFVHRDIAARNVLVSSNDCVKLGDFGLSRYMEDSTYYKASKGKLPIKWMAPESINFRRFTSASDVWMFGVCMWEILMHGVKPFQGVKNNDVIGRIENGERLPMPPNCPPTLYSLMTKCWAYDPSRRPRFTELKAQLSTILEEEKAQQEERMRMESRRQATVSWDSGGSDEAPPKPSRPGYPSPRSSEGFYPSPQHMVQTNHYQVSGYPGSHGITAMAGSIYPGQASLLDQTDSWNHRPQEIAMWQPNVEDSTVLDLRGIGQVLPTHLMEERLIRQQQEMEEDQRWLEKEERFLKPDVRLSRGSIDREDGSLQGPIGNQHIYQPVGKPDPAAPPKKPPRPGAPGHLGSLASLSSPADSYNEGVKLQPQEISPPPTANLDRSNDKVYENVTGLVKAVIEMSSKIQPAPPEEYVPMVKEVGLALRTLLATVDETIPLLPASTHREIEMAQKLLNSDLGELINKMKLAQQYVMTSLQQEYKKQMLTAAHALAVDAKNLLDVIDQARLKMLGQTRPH
The subject of assay [4] is Fibrinogen (Alexa647-labelled). The experiment in a line: Alexa647-fibrinogen binding to printed small molecules – biochemical, small-molecule microarray, 635/667 nm fluorescence, artefact control for SMM control-protein annotation, profiling panel (AID 1131).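 Also: z-score merges 667 nm fluorescence with per-spot signal-to-noise over triplicate slides.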 The note with it: fibrinogen-A647 binding fluorescence, higher = more signal.
For assay [5], the target named is Follistatin (Homo sapiens) (UniProt P19883). The experiment in a line: FST protein binding to printed compounds – biochemical, small-molecule microarray, 635/667 nm fluorescence, primary screen (AID 1132). The note with it: 635 nm fluorescence, higher = more signal.
Chain of Follistatin (Homo sapiens) (P19883 whole entry, looked up): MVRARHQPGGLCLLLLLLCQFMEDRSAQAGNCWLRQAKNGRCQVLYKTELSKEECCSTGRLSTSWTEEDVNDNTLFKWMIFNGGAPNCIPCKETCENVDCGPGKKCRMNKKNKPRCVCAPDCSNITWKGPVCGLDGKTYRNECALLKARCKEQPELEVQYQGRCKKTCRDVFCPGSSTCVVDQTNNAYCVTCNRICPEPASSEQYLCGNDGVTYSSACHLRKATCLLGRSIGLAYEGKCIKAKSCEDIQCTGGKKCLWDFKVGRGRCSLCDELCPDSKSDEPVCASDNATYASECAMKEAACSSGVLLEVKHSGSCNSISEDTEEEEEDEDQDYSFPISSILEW
In assay [6] the target is Fibroblast growth factor 2 (Homo sapiens) (UniProt P09038). Briefly: basic fibroblast growth factor binding to printed compounds – biochemical, small-molecule microarray, 635/667 nm fluorescence, primary screen (AID 1133). The settings on record: FGF2, fluorescence 635/667, higher = more signal.
Chain of Fibroblast growth factor 2 (Homo sapiens) (P09038 whole entry, looked up): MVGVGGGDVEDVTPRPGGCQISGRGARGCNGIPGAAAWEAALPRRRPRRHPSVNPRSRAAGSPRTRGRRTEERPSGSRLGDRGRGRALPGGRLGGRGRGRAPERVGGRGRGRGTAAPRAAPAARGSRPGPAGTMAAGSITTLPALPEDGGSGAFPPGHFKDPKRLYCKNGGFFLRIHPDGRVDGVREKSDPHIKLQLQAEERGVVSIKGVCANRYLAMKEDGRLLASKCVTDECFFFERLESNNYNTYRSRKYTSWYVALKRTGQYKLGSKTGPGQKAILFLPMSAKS
The nature of assay [7]: JC-1 mitochondrial potential readout, lung cancer cells – cell-based, A549, JC-1 fluorescence, basal, 24 h, 100 nL, profiling panel (AID 1138).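 Also: A549 lung adenocarcinoma cells under basal conditions with no added stimulus; test concentration not given here.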 The note with it: higher = more signal.
Assay [8] deals with Lefty1. The experiment in a line: Lefty1 protein binding to printed compounds – biochemical, small-molecule microarray, 635/667 nm fluorescence, primary screen (AID 1139). The note with it: fluorescence 635/667, higher = more signal.
Assay [9] deals with wheat germ agglutinin (Triticum aestivum), Alexa647-labelled. Briefly: Alexa647-WGA lectin binding to printed small molecules – biochemical, small-molecule microarray, 635/667 nm fluorescence, artefact control for SMM control-protein annotation, profiling panel (AID 1140).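 Also: score merges 667 nm feature emission with signal to noise over triplicate slides.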 The note with it: WGA-A647 binding, 635 nm fluorescence, higher = more signal.
Assay [10] has as its target Luciferin 4-monooxygenase (Photinus pyralis) (UniProt P08659). Briefly: inhibition of purified Photinus pyralis luciferase – biochemical, luminescence, purified enzyme, 2006 set, primary screen (AID 1141).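 Also: cell-free assay with purified firefly luciferase at 100 ng per well in PBS; test concentration not given here.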 The note with it: purified firefly luciferase, SteadyGlo luminescence, 30 min; higher = more signal, called active from +8 up or from −8 down.
For assay [11], the system named is Wnt5a (protein binding on small-molecule microarray). The experiment in a line: small molecules binding Wnt5a protein – biophysical, small-molecule microarray, 635/667 nm fluorescence, primary screen (AID 1142).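 Also: fluorescence read at 667 nm with signal to noise per printed feature.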 The settings on record: 635 nm fluorescence, higher = more signal.
Assay [12] in a line: ATP-based viability of Huh7 replicon cells – cell-based, CellTiter-Glo luminescence, basal, 48 h, cytotoxicity control for HCV replication inhibitor project, primary screen (AID 1143).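 Also: Huh7 hepatoma cells carrying a hepatitis C replication reporter with no stimulus; test concentration not given here.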 The note with it: higher = more signal, called active from +8 up or from −8 down. For orientation: A replicon is a self-replicating genome or part of one, used to study replication in cells.
The nature of assay [13]: Pseudomonas biofilm growth suppression – PAO1 strain, BacTiter-Glo luminescence, LB-PBS, primary screen (AID 1144). The settings on record: P. aeruginosa PAO1 biofilm, 12 h, higher = more signal.
Assay [14] can be described thus: basal CRE-LacZ reporter activity in PC12 – cell-based, unstimulated, primary screen (AID 1145). The settings on record: no forskolin, luminescence, 4.5 h, higher = more signal, called active from +8 up or from −8 down.
Assay [15] is described as follows: forskolin-driven CRE-LacZ activity in PC12 – cell-based, CRE-LacZ reporter, forskolin-stimulated, primary screen (AID 1146).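 Also: PC12 cells with 6xCRE LacZ reporter stimulated by forskolin 10 µM; beta-galactosidase reporter signal reflecting CREB driven transcription.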 The settings on record: luminescence, 4.5 h, higher = more signal, called active from +8 up or from −8 down.
In assay [16] the target is Streptavidin (Streptomyces avidinii) (UniProt P22629). The experiment in a line: compounds binding control protein streptavidin – biophysical, small-molecule microarray, 635/667 nm fluorescence, artefact control for SMM compound annotation, primary screen (AID 1147).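 Also: signal reflects streptavidin binding to arrayed compounds as a control protein.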 The settings on record: higher = more signal.
Chain of Streptavidin (Streptomyces avidinii) (P22629 whole entry, looked up): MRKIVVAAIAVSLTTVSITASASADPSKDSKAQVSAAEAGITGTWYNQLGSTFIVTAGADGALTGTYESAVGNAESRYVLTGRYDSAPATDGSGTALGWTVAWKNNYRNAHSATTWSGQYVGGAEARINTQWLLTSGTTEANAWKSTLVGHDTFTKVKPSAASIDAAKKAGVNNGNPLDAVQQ
The nature of assay [17]: probe aInhba binding on compound microarray – biochemical, small-molecule microarray, 635/667 nm fluorescence, primary screen (AID 1148).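 Also: score merges 667nm spot fluorescence with signal-to-noise for antibody binding to printed compounds.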 The note with it: higher = more signal.
Assay [18] concerns the target Torsin-1A (Homo sapiens) (UniProt O14656). The experiment in a line: TOR1A wild-type binding on microarray – cell lysate, small-molecule microarray, lysate, 635/667 nm, primary screen (AID 1149). The note with it: COS7 hTOR1A-WT lysate, 635 nm fluorescence, higher = more signal.
Assay [19] shares this target. The experiment in a line: torsin A mutant lysate binding on microarrays – cell lysate, small-molecule microarray, COS7 lysate, 635/667 nm fluorescence, primary screen (AID 1150).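 Also: score pools 667 nm emission and signal to noise measuring lysate protein binding.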 The note with it: COS7 hTOR1A mutant lysate, 635 nm fluorescence, higher = more signal.
Assay [20] concerns Sonic hedgehog protein (Shh). Briefly: Sonic hedgehog microarray binding compounds – biochemical, small-molecule microarray, 635/667 nm fluorescence, primary screen (AID 1151).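 Also: Shh protein binding to compounds spotted on small-molecule microarray slides; score combines spot fluorescence intensity with signal-to-noise across triplicate slides.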 The settings on record: 635 nm fluorescence, higher = more signal.

Chain of Luciferin 4-monooxygenase (Photinus pyralis) (P08659 whole entry, looked up): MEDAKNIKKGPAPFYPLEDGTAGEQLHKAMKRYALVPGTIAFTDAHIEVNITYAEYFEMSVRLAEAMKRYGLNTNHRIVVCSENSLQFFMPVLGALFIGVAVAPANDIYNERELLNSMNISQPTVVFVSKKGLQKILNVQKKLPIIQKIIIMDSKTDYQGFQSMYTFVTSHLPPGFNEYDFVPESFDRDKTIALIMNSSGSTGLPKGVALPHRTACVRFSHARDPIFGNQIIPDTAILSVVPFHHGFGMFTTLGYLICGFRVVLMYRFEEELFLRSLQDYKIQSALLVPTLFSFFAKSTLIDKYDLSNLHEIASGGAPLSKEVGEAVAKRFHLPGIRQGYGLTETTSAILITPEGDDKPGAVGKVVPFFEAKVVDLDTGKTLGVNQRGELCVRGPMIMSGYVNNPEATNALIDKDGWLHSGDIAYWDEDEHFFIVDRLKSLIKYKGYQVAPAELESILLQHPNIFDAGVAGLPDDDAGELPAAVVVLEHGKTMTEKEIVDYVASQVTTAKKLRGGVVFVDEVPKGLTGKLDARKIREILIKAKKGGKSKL
Chain of Torsin-1A (Homo sapiens) (O14656 whole entry, looked up): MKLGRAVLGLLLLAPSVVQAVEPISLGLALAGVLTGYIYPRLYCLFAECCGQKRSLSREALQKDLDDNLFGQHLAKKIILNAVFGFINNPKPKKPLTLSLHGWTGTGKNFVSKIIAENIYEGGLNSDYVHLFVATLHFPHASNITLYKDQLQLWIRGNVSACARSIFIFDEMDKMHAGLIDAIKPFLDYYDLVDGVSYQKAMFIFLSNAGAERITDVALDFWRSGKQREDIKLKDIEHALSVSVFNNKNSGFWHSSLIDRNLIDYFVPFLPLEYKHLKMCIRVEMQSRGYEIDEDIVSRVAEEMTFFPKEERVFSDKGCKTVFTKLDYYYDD

As for `Cc1ccc(S(=O)(=O)OC[C@@H]2CN3[C@@H](CC[C@@H](C)[C@@H]3c3ccc(Br)cc3)C(=O)O2)cc1`, the composite z-score in assay [1] is 0.882 and -0.0006; in assay [2], 0.433 and 0.434; in assay [3] it was 0.0343 and 0.0817; in assay [4], 0.555 and 0.193; in assay [5] it was 0.137 and 0.577; in [6] it was 0.281 and 0.102. The composite z-score in assay [8] is 0.229 and 0.512; in [9], 0.382 and 0.37; in assay [11], 0.225 and 0.0286; in assay [16], 0.197 and 0.0059; in [17], -0.0736 and 0.0173; in assay [18], 0.478 and 0.543. In addition, the composite z-score in [19] is 0.244 and 0.594; in assay [20], 0.566 and 0.616. For the same compound, the z-score was -0.346 and 0.285 in assay [7]; 0.39 (inactive) and 0.13 (inactive) in assay [10]; 0.0308 (inactive) and -0.565 (inactive) in [12]; 0.152 (inactive) and -0.0678 (inactive) in [13]; 0.471 (inactive) and 1.22 (inactive) in assay [14]; 0.599 (inactive) and -0.853 (inactive) in assay [15].

With `CCOC(=O)c1ccc(NC(=O)O[C@H]2[C@H](OC(=O)Nc3ccccc3)[C@H](OC(=O)Nc3ccccc3)[C@@H](OC)O[C@@H]2CO)cc1`, the composite z-score is 1.27 and 1.9 in [1]; 1.21 and 1.23 in assay [2]; 0.495 and 1.09 in [3]; 0.982 and 0.709 in assay [4]; 1.27 and 1.31 in [5]; 1.19 and 0.806 in [6]. In addition, the composite z-score in [8] is 0.551 and 1.15; in assay [9], 0.96 and 1.22; in assay [11] it was 0.679 and 0.445; in assay [16], 1.06 and 0.79; in assay [17], 0.189 and 0.232; in [18] it was 0.147 and 0.386. Also, the composite z-score in assay [19] was 0.592 and 0.568; in assay [20], 1.17 and 1.63. The z-score in assay [7] was -0.469 and -0.781; in assay [10] it was 0.197 (inactive) and -0.2 (inactive); in assay [12], -4.37 (inactive) and -5.71 (inactive); in [13] it was 0.44 (inactive) and -0.118 (inactive); in [14], -0.0484 (inactive) and 0.596 (inactive); in [15], 0.359 (inactive) and -1.63 (inactive).

For the compound `COC(=O)C1=C(C)N(Cc2ccccc2)[C@]23O[C@](C(=O)OC)(C(=O)N2[C@@H]1c1ccccc1)[C@@H](c1ccccc1)[C@@H]3C(=O)c1ccccc1`, the composite z-score in assay [1] is -0.148 and -0.112; in assay [2], 0.771 and 0.0338; in assay [3] it was -0.0865 and -0.11; in [4] it was 0.502 and -0.435; in assay [5], -0.0105 and 0.958; in [6], 0.416 and 0.847. Moreover, the composite z-score in assay [8] was 0.0005 and 0.36; in assay [9] it was 0.516 and -0.17; in assay [11], 0.216 and 0.0881; in assay [16], 0.454 and 0.377; in assay [17], -0.0736 and -0.119; in assay [18], 0.388 and 0.241. For the same compound, the composite z-score in [19] was 0.392 and 0.308; in [20], 0.229 and 0.599. Moreover, the z-score is 0.914 and 0.835 in assay [7]; -0.917 (inactive) and -0.717 (inactive) in [10]; -3.24 (inactive) and 0.14 (inactive) in assay [12]; -0.137 (inactive) in [13]; 0.751 (inactive) and 0.29 (inactive) in [14]; -1.08 (inactive) and -0.186 (inactive) in assay [15].

For `C=CCN(CCCCC)C(=O)C1N(c2c(Cl)cccc2CO)C(=O)C2C(C(=O)O)C3C=CC21O3` (stereo not given), the composite z-score in [1] was -1.91 and -0.805; in assay [2] it was -0.751 and -1.1; in assay [3], -0.845 and -0.37; in [4] it was -1.41 and -1.31; in [5] it was -2.55 and -0.968; in [6], -2.42 and -2.09. Also, the composite z-score in assay [8] is -1.6 and -1.98; in assay [9], -2.05 and -1.28; in assay [11] it was -0.65 and -1.3; in assay [16], -1.41; in assay [17] it was -0.258 and -0.152; in [18], -1.44 and -3.52. The composite z-score in assay [19] was -1.09 and -2.63; in assay [20], -0.333 and -1.79. Besides, the z-score in assay [7] was -1.02 and -0.472; in assay [10], 0.975 (inactive) and 0.308 (inactive); in assay [12], 0.0928 (inactive) and -0.313 (inactive); in assay [13], -0.568 (inactive) and -0.00991 (inactive); in assay [14], 0.467 (inactive) and 0.199 (inactive); in [15], 0.209 (inactive) and -0.0386 (inactive).
